The values that follow come from PubChem BioAssay AID2401 (Southern Research Specialized Biocontainment Screening …, 2010).

Structures are written as SMILES. The campaign covered roughly 2,200 compounds. About 530 (24%) were called active.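 Rule for the calls: active = inhibition above a set limit at one or more concentrations of the dose series; inactive = inhibition under that limit at every dose.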 Not all results are given here. Results with a measured potency or affinity are listed apart.

The assay is described as follows: S. Typhimurium nonspecific reporter signal inhibition – Salmonella Typhimurium, GFP fluorescence, counter-screen for PhoP regulon inhibitor project, dose response (AID 2401).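 Note: S. typhimurium with Mg-insensitive nmpC-GFP reporter grown at 10 µM Mg2+; drop in reporter fluorescence reflects general culture growth inhibition.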 Conditions: 4 h; series mostly up to 150 µM. On the technique in general: A counterscreen serves to expose hits that act by an unwanted route or on another target.
Turning to `COc1ccccc1N1CCN(C(CNS(=O)(=O)c2ccccc2)c2cccnc2)CC1` (stereo not drawn), the outcome was inactive.
In the case of `COc1cccc(C(=O)Oc2c(CN3CCOCC3)cc(Cl)c3cccnc23)c1`, the call was inactive.
As for `c1coc(CNc2c3c(nc4ncnn24)CCCC3)c1`, the outcome was inactive.
Turning to `O=C(NNc1nc(-c2ccccc2)cs1)c1ccco1`, the molecule was called inactive.
To `COCCNS(=O)(=O)c1cccn1-c1ncc(C(F)(F)F)cc1Cl` belongs “inactive”; to `CC(=O)c1c(C)n([O-])c2cc(F)c(F)cc2[n+]1=O`, “inactive”; to `CCOC(=O)CN(C)Cc1c[nH]c2ccccc12`, “inactive”.
To `O=c1c2cc(Br)ccc2nc(-c2ccccc2)n1O` belongs “inactive”.
`N#Cc1c(-c2ccco2)cc(-c2ccc(F)cc2)nc1N`: the molecule was classed as inactive.
As for `O=C1N2CCCc3cccc(c32)C12Nc1ccccc1S2` (stereo not drawn), the result was inactive.
Regarding `CN1CCN(C(c2cccc(C(F)(F)F)c2)c2nnnn2C(C)(C)C)CC1` (stereo not drawn), the molecule was called inactive.
Turning to `C#CCN1C(=O)C(O)(CC(=O)c2ccc(OC)c(OC)c2)c2ccccc21` (stereo not drawn), the result was inactive.
As to `CCCCn1cnc2sc(-c3ccccc3)cc2c1=O`, the call was inactive.
In the case of `O=C(Nc1ccc2c(c1)OCO2)c1cnn2cccnc12`, the molecule was classed as inactive.
With `CN(C)S(=O)(=O)Oc1ccsc1C(=O)Nc1ccccc1Cl`, the molecule was classed as inactive.
Take `CCSc1cc(N2CCCC2)nc(-c2cccc(C)c2)n1`: the molecule was classed as inactive.
Regarding `CC(C)c1ccc(C2C3CSCC=C3C(C#N)=C(N)C2(C#N)C#N)cc1` (stereo not drawn), the molecule was called inactive.
To `Cn1c(CN2CCCCC2)nc2cc(NS(=O)(=O)c3ccc(Cl)cc3)ccc21` belongs “inactive”; to `COc1ccc(S(=O)(=O)N2Cc3ccccc3CC2C(=O)N2CCOCC2)cc1OC` (stereo not drawn), “inactive”; to `Clc1ccc(SCCCCn2ccnc2)cc1`, “inactive”.
To `O=c1[nH]c(NNC(=S)NCc2ccccc2)nc2c1C1(CCCCC1)Cc1ccccc1-2` belongs “inactive”; to `O=C(CSc1nnc2c(Cl)cc(Cl)cn12)NC1CCS(=O)(=O)C1` (stereo not drawn), “inactive”.
To `O=S1(=O)C=CC(Nc2cccc(Cl)c2)C1` (stereo not drawn) belongs “inactive”; to `CCc1cccc(NC(=O)Nc2cccs2)c1`, “inactive”.
As for `COc1cccc2c(=O)c3c(cnn3C)n(C)c12`, the call was inactive.
On to `COC(=O)c1cccc(NC(=O)CCCOc2ccccc2)c1`, for which the result was inactive.
`O=C(NCc1cccs1)c1cccc(Nc2nc3ccc(Br)cc3[nH]2)c1`: the result was inactive.
As to `Cn1c(=O)n(CC(=O)Nc2ccccc2)c2ccccc21`, the molecule was called inactive.
To `O=C(O)C1CC=CCC1C(=O)NC12CC3CC(CC(C3)C1)C2` (stereo not drawn) belongs “inactive”; to `O=C(OCc1nnc(-c2ccccc2)o1)c1ccc(S(=O)(=O)NCc2ccco2)cc1`, “inactive”; to `CN(C)CC(=O)Nc1nc(-c2ccccc2)cs1`, “inactive”.
As for `COc1ccc(-c2csc(NC(=O)C3CCCO3)n2)cc1` (stereo not drawn), the call was inactive.
With `Cc1ccc(C[n+]2cc(-c3ccc(Cl)cc3)n3c2CCC3)cc1`, the molecule was classed as inactive.
Consider `Cc1nc(NC(=O)c2ccccc2)sc1-c1csc(Nc2ccc(F)cc2)n1`, for which the molecule was called inactive.
Turning to `Cc1ccc(NC(=O)CCN2CCc3ccccc3C2)cc1`, the call was inactive.
For `CCOC(=S)SCC(=O)Nc1nc(-c2ccccc2)cs1`, the molecule was called inactive.
For `CCOC(=O)C1=C(C)N(CCO)C(=O)NC1c1cccc(O)c1` (stereo not drawn), the result was inactive.
To `CCCNC(=O)CSc1nnc(C)s1` belongs “inactive”.
On to `Cc1nc2c(Cl)cccc2c2c1CC(CBr)O2` (stereo not drawn), for which the result was inactive.
`CCC1=NNc2cccc3c(OC)ccc1c23`: the molecule was called inactive.
Regarding `COc1ccc(-c2c/c(=N\c3nc(-c4ccccc4)c(C)s3)c3ccccc3o2)cc1O`, the call was inactive.
To `COC(=O)c1c(C)oc2ccc(NS(=O)(=O)c3cccs3)cc12` belongs “inactive”; to `O=C(CCNS(=O)(=O)c1cccc2nsnc12)NCc1cccs1`, “inactive”.
Turning to `O=C(NCc1cccs1)[C@@H]1CSC2c3ccccc3C(=O)N21` (stereo partly drawn), the molecule was classed as inactive.
As for `Nc1cc(N)nc(SCc2cc(=O)oc3cc4c(cc23)CCC4)n1`, the outcome was inactive.
With `CCCn1c(SCC(=O)c2c(C)[nH]c(C)c2C(=O)OCC)nc2ccccc21`, the call was inactive.
In the case of `O=C(CCCN1C(=O)CCC1=O)Nc1ccc2c(c1)OCCO2`, the call was inactive.
To `CCCCCNS(=O)(=O)c1cc(C)ccc1OC` belongs “inactive”; to `CCCCn1nnnc1NCc1cc(OC)c(OC)cc1OC`, “inactive”; to `Cc1ccc(S(=O)(=O)NCCC(=O)OCn2nnc3ccccc3c2=O)cc1`, “inactive”.
With `COc1ccc(-c2nnn(CC(=O)N(Cc3ccco3)C(C(=O)NCC3CCCO3)c3ccco3)n2)cc1` (stereo not drawn), the outcome was inactive.
For `COC(=O)c1cc(C#N)c(Oc2ccc(F)cc2)nc1C`, the call was inactive.
As for `O=C1C(c2ccc(F)cc2)N(Cc2ccc3c(c2)OCO3)C(=O)CN1C1CCCCCC1` (stereo not drawn), the outcome was inactive.
For the molecule `Cc1ccc(-c2[nH]c(-c3ccc(Cl)cc3)nc2SCC(=O)NCC2CCCO2)cc1` (stereo not drawn), the molecule was classed as inactive.
Turning to `COc1cc(C(=O)NC(=S)Nc2ccc3oc(=O)ccc3c2)cc(OC)c1OC`, the outcome was inactive.
As for `Cc1nc(N2CCN(c3ccccc3)CC2)nc2c1C(=O)CC(C)C2` (stereo not drawn), the molecule was called inactive.
For `O=C(Nc1ccc2oc(-c3ccc(Cl)c(Cl)c3)nc2c1)c1ncn[nH]1`, the call was inactive.
As for `O=C(COC(=O)c1cn(-c2ccccc2)nc1-c1ccccc1)c1cccc([N+](=O)[O-])c1`, the call was inactive.
`O=C(NCc1ccccn1)c1cn(-c2ccccc2)nc1-c1ccc(Cl)cc1`: the result was inactive.
On to `CCc1ccc(C(c2c(C)nn(-c3ccccc3)c2N)c2c(C)nn(-c3ccccc3)c2N)cc1`, for which the outcome was inactive.
Regarding `O=C(OCc1ccccc1)c1cn(-c2ccccc2)nc1-c1ccncc1`, the outcome was inactive.
Regarding `C/C(=N\N=C(/N)SC1CC(=O)N(c2cccc(Cl)c2)C1=O)c1cccs1` (stereo not drawn), the result was inactive.
With `Cc1ccc(-n2ncc3c(N4CCN(c5ccccc5)CC4)ncnc32)c(C)c1`, the result was inactive.
Regarding `Cc1ccccc1-n1c(=O)c2ccccc2n2cnnc12`, the result was inactive.
Take `CCCn1nnc(NC(=O)c2ccc(Br)o2)n1`: the call was inactive.
As to `Cc1ccc(NC(=O)COc2ncnc3c(Cl)cc(Cl)cc23)cc1[N+](=O)[O-]`, the molecule was classed as inactive.
Regarding `O=C(NCc1cccnc1)c1ccc(Cl)cc1[N+](=O)[O-]`, the result was inactive.
To `Cc1cc([N+](=O)[O-])cc2ncccc12` belongs “inactive”; to `CC1(C)CC(=O)C2=C(C1)N(c1ccc(F)cc1)C(N)=C(C#N)C2c1cccs1` (stereo not drawn), “inactive”.
To `CCn1c(=O)c(=O)[nH]c2cc(C(=O)NCC3CCCCC3)ccc21` belongs “inactive”; to `O=c1c2c([nH]c3ccccc13)CCCCC2`, “inactive”; to `Cc1cc(NC(=O)c2ccco2)ccc1-n1cnnn1`, “inactive”.
Consider `c1ccc(CSc2nnc(-c3ccncc3)o2)cc1`, for which the result was inactive.
